Test [1] in a line: NCI Yeast Anticancer Drug Screen. Data for the rad50 strain (AID 155).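 Also: 0% = growth of vehicle-only cultures of the same strain.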 To be noted: S. cerevisiae rad50 strain growth inhibition, active compounds read high. The procedure, abridged:
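Growth of the mutant yeast was measured after compound exposure and referenced to vehicle-treated cultures.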

Test [2] in a line: NCI Yeast Anticancer Drug Screen. Data for the mec2-1 strain (AID 157). The following applies: S. cerevisiae mec2-1 strain, active compounds read high. In outline: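 Yeast mec2-1 mutant treated with compound. Readout: growth inhibition vs vehicle controls.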
Test [3] can be described thus: NCI Yeast Anticancer Drug Screen. Data for the sgs1 mgt1 strain (AID 161).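 Also: 0% = growth of cultures given vehicle only.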 The following applies: S. cerevisiae sgs1 mgt1 strain, active compounds read high. In outline: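 Mutant yeast exposed to compound; growth scored against vehicle-only wells.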
Test [4] can be described thus: NCI Yeast Anticancer Drug Screen. Data for the cln2 rad14 strain (AID 165).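 Also: 0% = growth equal to vehicle treated cultures.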 The following applies: S. cerevisiae cln2 rad14 strain, active compounds read high. The procedure, abridged: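 cln2 rad14 yeast strain; compound exposure; growth inhibition read vs vehicle controls.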
The nature of test [5]: NCI Yeast Anticancer Drug Screen. Data for the bub3 strain (AID 167). To be noted: S. cerevisiae bub3 mutant strain, active compounds read high. In outline:
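Whole-cell yeast assay. The mutant strain was incubated with compounds, and growth inhibition was determined by comparison with vehicle-treated cells.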

Test [6] in a line: NCI Yeast Anticancer Drug Screen. Data for the mlh1 rad18 strain (AID 175). The following applies: S. cerevisiae mlh1 rad18 strain growth inhibition, active compounds read high. In outline: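 Yeast w/ defined DNA-repair lesions; compound exposure; growth vs vehicle controls → % inhibition.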
[7] abbreviates: at 5.0 µM (retest, dose inferred, filed as 0.5).
Where [8] appears, read: at 50.0 µM (retest, dose inferred, filed as 5.0).

Compounds without any hit were thinned out: in the full panel of roughly 79,000, 15% have a hit. Unmarked numbers belong to inactive results. Activity calls are given as the source filed them. Rule as the data show it: active = growth inhibition above about 70%; inactive = the rest.

Consider `C[C@@]12C(=O)OC(=O)[C@]1(C)[C@H]1CC[C@@H]2O1`, for which the growth inhibition in test [1] (setting [7]) was 96% (active); in test [1] (setting [8]), 98% (active); in test [1] (at 50.0 µM), 93.2% (active); in test [2] (setting [7]), 94% (active); in test [2] (setting [8]), 99% (active); in test [2] (at 50.0 µM), 94.2% (active). In addition, the growth inhibition is 97% (active) in test [3] (setting [7]); 97% (active) in test [3] (setting [8]); 93.3% (active) in test [3] (at 50.0 µM); 78% (active) in test [4] (setting [7]); 98% (active) in test [4] (setting [8]); 91.8% (active) in test [4] (at 50.0 µM). Moreover, the growth inhibition was 70% (active) in test [5] (setting [7]); 99% (active) in test [5] (setting [8]); 92.8% (active) in test [5] (at 50.0 µM); 96% (active) in test [6] (setting [7]); 98% (active) in test [6] (setting [8]); 92.5% (active) in test [6] (at 50.0 µM).

Regarding `O=[N+]([O-])c1ccc2c(c1)OCO2`, the growth inhibition was 0% in test [1] (setting [7]); 22% in test [1] (setting [8]); 68.2% in test [1] (at 50.0 µM); 1% in test [2] (setting [7]); 4% in test [2] (setting [8]); 8% in test [2] (at 50.0 µM). Besides, the growth inhibition in test [3] (setting [7]) was -2%; in test [3] (setting [8]), 3%; in test [3] (at 50.0 µM) it was 69.7%; in test [4] (setting [7]), 1%; in test [4] (setting [8]), 0%; in test [4] (at 50.0 µM), 6.95%. For the same compound, the growth inhibition in test [5] (setting [7]) is 0%; in test [5] (setting [8]), 3%; in test [5] (at 50.0 µM), 37%; in test [6] (setting [7]), -4%; in test [6] (setting [8]) it was 5%; in test [6] (at 50.0 µM) it was 67.7%.

As for `O=C1C(=O)N(C(=O)c2ccc(Cl)c(Cl)c2)c2ccc(Cl)cc21`, the growth inhibition was -6% in test [1] (setting [7]); -4% in test [1] (setting [8]); 13.6% in test [1] (at 50.0 µM); -9% in test [2] (setting [7]); 2% in test [2] (setting [8]); 24.4% in test [2] (at 50.0 µM). Also, the growth inhibition in test [3] (setting [7]) is -7%; in test [3] (setting [8]), 6%; in test [3] (at 50.0 µM), 35.2%; in test [4] (setting [7]), -9%; in test [4] (setting [8]), -20%; in test [4] (at 50.0 µM), 10.8%. In addition, the growth inhibition in test [5] (setting [7]) was -6%; in test [5] (setting [8]), 56%; in test [5] (at 50.0 µM), 91.6% (active); in test [6] (setting [7]) it was -8%; in test [6] (setting [8]), 12%; in test [6] (at 50.0 µM), 64%.

As to `CCOC(=O)CCc1ccc(OC)c(OC)c1`, the growth inhibition is 1% in test [1] (setting [7]); -2% in test [1] (setting [8]); -9.55% in test [1] (at 50.0 µM); 16% in test [2] (setting [7]); -4% in test [2] (setting [8]); 23% in test [2] (at 50.0 µM). Also, the growth inhibition in test [3] (setting [7]) is 0%; in test [3] (setting [8]) it was -2%; in test [3] (at 50.0 µM), 22.9%; in test [4] (setting [7]) it was 3%; in test [4] (setting [8]), -8%; in test [4] (at 50.0 µM), 38.7%. In addition, the growth inhibition in test [5] (setting [7]) is -2%; in test [5] (setting [8]), 19%; in test [5] (at 50.0 µM), 17.4%; in test [6] (setting [7]), 2%; in test [6] (setting [8]), -1%; in test [6] (at 50.0 µM) it was -5.15%.

Take `CCCCCc1ccc2cc(C(=O)O)[nH]c2c1`: the growth inhibition is 4% in test [1] (setting [7]); 59% in test [1] (setting [8]); 96.7% (active) in test [1] (at 50.0 µM); 3% in test [2] (setting [7]); 72% (active) in test [2] (setting [8]); 95.6% (active) in test [2] (at 50.0 µM). The growth inhibition in test [3] (setting [7]) was -4%; in test [3] (setting [8]), 59%; in test [3] (at 50.0 µM), 95% (active); in test [4] (setting [7]), -1%; in test [4] (setting [8]), 59%; in test [4] (at 50.0 µM), 97.8% (active). Moreover, the growth inhibition in test [5] (setting [7]) is 1%; in test [5] (setting [8]), 47%; in test [5] (at 50.0 µM), 97.2% (active); in test [6] (setting [7]), 3%; in test [6] (setting [8]) it was 51%; in test [6] (at 50.0 µM), 98.2% (active).

As for `CCC(c1ccc(O)c(C2CCCCC2)c1)C(CC)c1ccc(OC(=O)c2ccccc2)c(C2CCCCC2)c1` (stereo not given), the growth inhibition in test [1] (setting [7]) was 0%; in test [1] (setting [8]), -2%; in test [1] (at 50.0 µM) it was -16.8%; in test [2] (setting [7]) it was -21%; in test [2] (setting [8]) it was 10%; in test [2] (at 50.0 µM), -10.8%. Moreover, the growth inhibition was -11% in test [3] (setting [7]); 11% in test [3] (setting [8]); -17.1% in test [3] (at 50.0 µM); -4% in test [4] (setting [7]); -8% in test [4] (setting [8]); 26.8% in test [4] (at 50.0 µM). For the same compound, the growth inhibition in test [5] (setting [7]) is 0%; in test [5] (setting [8]), -6%; in test [5] (at 50.0 µM) it was 1.15%; in test [6] (setting [7]), -14%; in test [6] (setting [8]), -9%; in test [6] (at 50.0 µM), -8.9%.

In the case of `O=C(CNC(=O)c1ccccc1)Oc1c(Cl)c(Cl)c(Cl)c(Cl)c1Cl`, the growth inhibition is 12% in test [1] (setting [7]); 61% in test [1] (setting [8]); 75% (active) in test [1] (at 50.0 µM); 42% in test [2] (setting [7]); 82% (active) in test [2] (setting [8]); 74.8% (active) in test [2] (at 50.0 µM). The growth inhibition in test [3] (setting [7]) is 38%; in test [3] (setting [8]), 89% (active); in test [3] (at 50.0 µM), 90.8% (active); in test [4] (setting [7]), 7%; in test [4] (setting [8]), 42%; in test [4] (at 50.0 µM) it was 65.9%. In addition, the growth inhibition in test [5] (setting [7]) is 1%; in test [5] (setting [8]), 45%; in test [5] (at 50.0 µM) it was 34%; in test [6] (setting [7]), 50%; in test [6] (setting [8]), 90% (active); in test [6] (at 50.0 µM) it was 77.5% (active).

`O=C(O/N=C1/CCCC/C1=C\c1ccccc1)c1ccccc1`: the growth inhibition is 24% in test [1] (setting [7]); 86% (active) in test [1] (setting [8]); 76.2% (active) in test [1] (at 50.0 µM); 17% in test [2] (setting [7]); 95% (active) in test [2] (setting [8]); 88.3% (active) in test [2] (at 50.0 µM). For the same compound, the growth inhibition is 51% in test [3] (setting [7]); 94% (active) in test [3] (setting [8]); 85.8% (active) in test [3] (at 50.0 µM); 47% in test [4] (setting [7]); 97% (active) in test [4] (setting [8]); 87% (active) in test [4] (at 50.0 µM). The growth inhibition is 53% in test [5] (setting [7]); 94% (active) in test [5] (setting [8]); 81.1% (active) in test [5] (at 50.0 µM); 19% in test [6] (setting [7]); 82% (active) in test [6] (setting [8]); 81.7% (active) in test [6] (at 50.0 µM).

Take `Cc1cc(/C=C/c2cccc[n+]2C)c(C)n1-c1ccccc1`: the growth inhibition is 4% in test [1] (setting [7]); 85% (active) in test [1] (setting [8]); 96% (active) in test [1] (at 50.0 µM); -1% in test [2] (setting [7]); 93% (active) in test [2] (setting [8]); 91.6% (active) in test [2] (at 50.0 µM). In addition, the growth inhibition was 1% in test [3] (setting [7]); 90% (active) in test [3] (setting [8]); 95.8% (active) in test [3] (at 50.0 µM); -4% in test [4] (setting [7]); 85% (active) in test [4] (setting [8]); 90.8% (active) in test [4] (at 50.0 µM). Also, the growth inhibition in test [5] (setting [7]) is -8%; in test [5] (setting [8]), 85% (active); in test [5] (at 50.0 µM) it was 17.1%; in test [6] (setting [7]), 6%; in test [6] (setting [8]), 94% (active); in test [6] (at 50.0 µM), 93.7% (active).

In the case of `Cc1c2cc(Cl)ccc2cc2c1ccc1ccccc12`, the growth inhibition is 12% in test [1] (setting [7]); 5% in test [1] (setting [8]); 96.7% (active) in test [1] (at 50.0 µM); -7% in test [2] (setting [7]); 6% in test [2] (setting [8]); 98.8% (active) in test [2] (at 50.0 µM). For the same compound, the growth inhibition in test [3] (setting [7]) is 2%; in test [3] (setting [8]), 14%; in test [3] (at 50.0 µM), 99.2% (active); in test [4] (setting [7]), -3%; in test [4] (setting [8]), 8%; in test [4] (at 50.0 µM), 70.8% (active). The growth inhibition in test [5] (setting [7]) is -6%; in test [5] (setting [8]), -4%; in test [5] (at 50.0 µM) it was 96.5% (active); in test [6] (setting [7]), -4%; in test [6] (setting [8]), 16%; in test [6] (at 50.0 µM) it was 98.5% (active).
